Common to all, as to assay: DAPPL (digital affinity profiling via proximity ligation, sequencing); 10 mM Tris-HCl pH 7.5, 50 mM NaCl, 1 mM DTT, 4% glycerol, room temperature, 30 min; GST-TFs on glutathione beads, 16-mer random dsDNA library, 0.1% formaldehyde crosslink after washing; high values mean tight binding
For one test, the target named is T1, FLI1 (Homo sapiens, UniProt Q01543 1-452).
T1 sequence: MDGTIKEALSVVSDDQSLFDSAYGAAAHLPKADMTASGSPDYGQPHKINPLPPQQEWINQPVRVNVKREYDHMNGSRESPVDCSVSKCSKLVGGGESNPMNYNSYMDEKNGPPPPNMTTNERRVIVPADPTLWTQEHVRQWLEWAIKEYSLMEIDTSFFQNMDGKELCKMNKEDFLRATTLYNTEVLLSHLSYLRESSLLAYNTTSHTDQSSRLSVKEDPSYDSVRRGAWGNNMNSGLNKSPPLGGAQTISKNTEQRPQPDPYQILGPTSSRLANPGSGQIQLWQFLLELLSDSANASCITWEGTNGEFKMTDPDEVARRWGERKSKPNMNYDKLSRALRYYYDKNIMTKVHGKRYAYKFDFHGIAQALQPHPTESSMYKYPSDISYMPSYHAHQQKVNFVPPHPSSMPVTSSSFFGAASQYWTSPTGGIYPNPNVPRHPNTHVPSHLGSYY
Particulars: protein: recombinant; tags: N-terminal GST; dsDNA, one strand shown. In outline:
(§1)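 Beads coated with glutathione captured GST-fused human transcription factors that had been expressed in yeast, and the factors were then given DNA barcodes and pooled with a tag-only sample. The pools were incubated with 200 nmole of a random double-stranded 16-mer DNA library in Tris/NaCl/DTT/glycerol buffer for 30 min at room temperature, washed, crosslinked with 0.1% formaldehyde and proximity-ligated with BsaI/T4 ligase at 37 °C for 1 h. PCR amplification and Illumina NextSeq500 sequencing came last. Binding signal is each hexamer's read frequency for a factor divided by its frequency for the tag-only sample.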

The next test deals with T2, ELK1 (Homo sapiens, UniProt P19419 1-428).
T2 sequence: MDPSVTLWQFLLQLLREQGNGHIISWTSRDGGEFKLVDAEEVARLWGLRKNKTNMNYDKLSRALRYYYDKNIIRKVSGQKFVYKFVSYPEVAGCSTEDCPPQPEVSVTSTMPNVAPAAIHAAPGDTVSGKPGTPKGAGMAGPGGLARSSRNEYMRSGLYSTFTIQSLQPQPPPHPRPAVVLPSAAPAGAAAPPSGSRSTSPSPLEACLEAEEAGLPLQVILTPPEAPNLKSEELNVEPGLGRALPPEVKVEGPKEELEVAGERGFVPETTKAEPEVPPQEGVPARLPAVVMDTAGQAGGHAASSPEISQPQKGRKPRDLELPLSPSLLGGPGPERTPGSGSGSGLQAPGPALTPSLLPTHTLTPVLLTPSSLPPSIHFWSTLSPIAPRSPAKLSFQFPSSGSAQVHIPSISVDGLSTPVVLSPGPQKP
As to conditions: protein: recombinant; tags: N-terminal GST; dsDNA, one strand shown. In outline: as §1

Another test addresses T3, GABPA (Homo sapiens, UniProt Q06546 1-454).
T3 sequence: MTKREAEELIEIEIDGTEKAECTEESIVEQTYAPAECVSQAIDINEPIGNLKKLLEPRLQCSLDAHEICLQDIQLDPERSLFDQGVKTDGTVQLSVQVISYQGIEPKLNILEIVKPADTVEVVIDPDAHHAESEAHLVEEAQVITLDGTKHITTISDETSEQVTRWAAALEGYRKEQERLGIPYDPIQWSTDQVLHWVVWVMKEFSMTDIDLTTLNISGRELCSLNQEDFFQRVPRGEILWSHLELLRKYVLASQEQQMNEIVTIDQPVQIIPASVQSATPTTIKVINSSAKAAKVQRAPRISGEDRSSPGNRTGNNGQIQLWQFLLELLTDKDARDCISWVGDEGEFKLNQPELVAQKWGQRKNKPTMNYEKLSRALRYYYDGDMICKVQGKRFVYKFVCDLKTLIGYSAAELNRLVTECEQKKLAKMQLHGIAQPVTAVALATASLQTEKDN
Particulars: protein: recombinant; tags: N-terminal GST; dsDNA, one strand shown. In outline: as §1

In a further test the target is T4, ERG (Homo sapiens, UniProt P11308 1-479).
T4 sequence: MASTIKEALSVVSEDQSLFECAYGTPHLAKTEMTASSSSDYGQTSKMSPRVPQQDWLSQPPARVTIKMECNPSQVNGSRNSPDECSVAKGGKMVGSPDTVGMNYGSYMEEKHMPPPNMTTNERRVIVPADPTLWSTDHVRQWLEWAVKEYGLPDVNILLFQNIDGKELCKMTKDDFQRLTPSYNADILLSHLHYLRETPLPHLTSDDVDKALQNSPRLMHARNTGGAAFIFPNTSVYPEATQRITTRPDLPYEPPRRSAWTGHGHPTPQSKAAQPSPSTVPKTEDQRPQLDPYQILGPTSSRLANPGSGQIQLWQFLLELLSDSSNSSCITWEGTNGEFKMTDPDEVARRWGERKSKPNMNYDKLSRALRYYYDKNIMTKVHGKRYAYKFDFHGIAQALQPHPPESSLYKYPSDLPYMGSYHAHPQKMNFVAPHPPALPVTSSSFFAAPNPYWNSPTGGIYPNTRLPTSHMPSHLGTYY
Particulars: protein: recombinant; tags: N-terminal GST; dsDNA, one strand shown. In outline: as §1

A further test deals with ELF1 (Homo sapiens, UniProt P32519 1-619). As to conditions: protein: recombinant; tags: N-terminal GST; dsDNA, one strand shown. In outline:
as §1

For another test, the target named is T5, EHF (Homo sapiens, UniProt Q9NZC4 1-300).
T5 sequence: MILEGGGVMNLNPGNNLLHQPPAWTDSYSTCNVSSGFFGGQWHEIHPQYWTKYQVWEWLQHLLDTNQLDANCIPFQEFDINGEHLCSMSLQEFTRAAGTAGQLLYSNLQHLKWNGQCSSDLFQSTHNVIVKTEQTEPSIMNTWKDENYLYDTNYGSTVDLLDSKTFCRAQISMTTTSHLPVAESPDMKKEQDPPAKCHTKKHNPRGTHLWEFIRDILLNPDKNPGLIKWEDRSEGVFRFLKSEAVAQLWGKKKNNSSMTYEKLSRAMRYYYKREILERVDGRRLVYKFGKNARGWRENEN
As to conditions: protein: recombinant; tags: N-terminal GST; dsDNA, one strand shown. In outline:
as §1

A further test addresses SPI1 (Homo sapiens, UniProt P17947 1-270). As to conditions: protein: recombinant; tags: N-terminal GST; dsDNA, one strand shown. In outline:
as §1

For the next test, the target named is SPIB (Homo sapiens, UniProt Q01892 1-262). As to conditions: protein: recombinant; tags: N-terminal GST; dsDNA, one strand shown. An outline of the steps: as §1
Chain of SPIB (Q01892 whole entry): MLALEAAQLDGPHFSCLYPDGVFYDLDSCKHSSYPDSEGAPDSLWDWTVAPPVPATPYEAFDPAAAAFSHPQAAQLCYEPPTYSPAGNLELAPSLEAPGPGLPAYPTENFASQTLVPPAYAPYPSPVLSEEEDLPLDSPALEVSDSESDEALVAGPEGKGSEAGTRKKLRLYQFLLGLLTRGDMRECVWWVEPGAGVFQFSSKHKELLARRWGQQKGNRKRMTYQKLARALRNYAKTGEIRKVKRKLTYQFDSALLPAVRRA
A further test deals with T6, FEV (Homo sapiens, UniProt Q99581 1-238).
T6 sequence: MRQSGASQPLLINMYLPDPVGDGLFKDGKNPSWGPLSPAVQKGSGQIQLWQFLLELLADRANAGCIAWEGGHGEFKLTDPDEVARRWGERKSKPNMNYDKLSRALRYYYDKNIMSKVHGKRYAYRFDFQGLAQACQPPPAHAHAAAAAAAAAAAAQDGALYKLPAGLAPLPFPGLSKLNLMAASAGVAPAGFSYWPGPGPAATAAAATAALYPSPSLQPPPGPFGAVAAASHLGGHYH
As to conditions: protein: recombinant; tags: N-terminal GST; dsDNA, one strand shown. An outline of the steps: as §1

A further test addresses ETV5 (Homo sapiens, UniProt P41161 1-510). As to conditions: protein: recombinant; tags: N-terminal GST; dsDNA, one strand shown. An outline of the steps:
as §1

The next test has as its target HSF1 (Homo sapiens, UniProt Q00613 1-529). Particulars: protein: recombinant; tags: N-terminal GST; chain copies: 3; dsDNA, one strand shown. In outline:
as §1

The target of a further test is T7, SPIC (Homo sapiens, UniProt Q8N5J4 1-248).
T7 sequence: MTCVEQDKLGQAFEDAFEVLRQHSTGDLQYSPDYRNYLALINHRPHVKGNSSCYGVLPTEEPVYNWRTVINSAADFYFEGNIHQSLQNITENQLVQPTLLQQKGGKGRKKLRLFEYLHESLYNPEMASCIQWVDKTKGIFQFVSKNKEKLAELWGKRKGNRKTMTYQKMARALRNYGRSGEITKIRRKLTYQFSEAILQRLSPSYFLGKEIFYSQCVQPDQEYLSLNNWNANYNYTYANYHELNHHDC
As to conditions: protein: recombinant; tags: N-terminal GST; dsDNA, one strand shown. In outline: as §1

The target of the next test is ELF4 (Homo sapiens, UniProt Q99607 1-663). Particulars: protein: recombinant; tags: N-terminal GST; dsDNA, one strand shown. In outline: as §1
Chain of ELF4 (Q99607 whole entry): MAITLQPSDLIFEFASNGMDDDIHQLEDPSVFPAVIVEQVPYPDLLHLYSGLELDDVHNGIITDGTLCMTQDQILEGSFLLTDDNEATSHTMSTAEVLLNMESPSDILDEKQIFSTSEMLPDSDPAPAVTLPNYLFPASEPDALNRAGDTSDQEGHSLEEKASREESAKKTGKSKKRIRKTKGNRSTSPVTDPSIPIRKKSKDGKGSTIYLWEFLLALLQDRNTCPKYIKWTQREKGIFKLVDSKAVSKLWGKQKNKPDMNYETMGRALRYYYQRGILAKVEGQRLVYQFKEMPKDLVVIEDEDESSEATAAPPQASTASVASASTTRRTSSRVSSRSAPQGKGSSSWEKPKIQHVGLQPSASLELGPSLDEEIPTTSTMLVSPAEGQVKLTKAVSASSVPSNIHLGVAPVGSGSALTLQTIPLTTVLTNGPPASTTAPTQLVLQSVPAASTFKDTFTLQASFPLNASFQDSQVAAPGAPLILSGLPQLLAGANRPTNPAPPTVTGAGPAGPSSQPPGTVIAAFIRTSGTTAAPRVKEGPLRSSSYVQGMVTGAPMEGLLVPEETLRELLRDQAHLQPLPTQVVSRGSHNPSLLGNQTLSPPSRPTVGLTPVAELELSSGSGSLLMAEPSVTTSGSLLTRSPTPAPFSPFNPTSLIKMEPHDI
A further test deals with T8, ETV2 (Homo sapiens, UniProt O00321 1-342).
T8 sequence: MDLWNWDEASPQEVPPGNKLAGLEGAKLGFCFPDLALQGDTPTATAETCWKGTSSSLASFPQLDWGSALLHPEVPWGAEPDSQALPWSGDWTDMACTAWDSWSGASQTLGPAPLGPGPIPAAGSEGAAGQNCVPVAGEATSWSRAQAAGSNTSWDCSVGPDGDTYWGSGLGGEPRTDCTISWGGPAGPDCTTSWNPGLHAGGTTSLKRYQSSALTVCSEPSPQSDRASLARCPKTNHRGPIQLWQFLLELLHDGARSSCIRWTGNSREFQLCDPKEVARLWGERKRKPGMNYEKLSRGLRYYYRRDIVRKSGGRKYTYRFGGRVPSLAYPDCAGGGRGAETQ
Particulars: protein: recombinant; tags: N-terminal GST; dsDNA, one strand shown. An outline of the steps: as §1

For a further test, the target named is CRX (Homo sapiens, UniProt O43186 1-299). As to conditions: protein: recombinant; tags: N-terminal GST; dsDNA, one strand shown. In outline: as §1
Chain of CRX (O43186 whole entry): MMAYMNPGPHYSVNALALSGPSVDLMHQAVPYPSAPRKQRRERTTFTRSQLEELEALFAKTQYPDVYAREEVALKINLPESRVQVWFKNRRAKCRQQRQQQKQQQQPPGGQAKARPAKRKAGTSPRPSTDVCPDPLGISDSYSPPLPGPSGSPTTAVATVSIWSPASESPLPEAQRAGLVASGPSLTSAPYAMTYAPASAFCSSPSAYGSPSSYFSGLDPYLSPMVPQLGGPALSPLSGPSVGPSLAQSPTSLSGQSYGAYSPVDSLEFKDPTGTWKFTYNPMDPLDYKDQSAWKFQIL
A further test concerns the target ETV1 (Homo sapiens, UniProt P50549 1-477). Particulars: protein: recombinant; tags: N-terminal GST; dsDNA, one strand shown. In outline: as §1

Chain of HSF1 (Q00613 whole entry): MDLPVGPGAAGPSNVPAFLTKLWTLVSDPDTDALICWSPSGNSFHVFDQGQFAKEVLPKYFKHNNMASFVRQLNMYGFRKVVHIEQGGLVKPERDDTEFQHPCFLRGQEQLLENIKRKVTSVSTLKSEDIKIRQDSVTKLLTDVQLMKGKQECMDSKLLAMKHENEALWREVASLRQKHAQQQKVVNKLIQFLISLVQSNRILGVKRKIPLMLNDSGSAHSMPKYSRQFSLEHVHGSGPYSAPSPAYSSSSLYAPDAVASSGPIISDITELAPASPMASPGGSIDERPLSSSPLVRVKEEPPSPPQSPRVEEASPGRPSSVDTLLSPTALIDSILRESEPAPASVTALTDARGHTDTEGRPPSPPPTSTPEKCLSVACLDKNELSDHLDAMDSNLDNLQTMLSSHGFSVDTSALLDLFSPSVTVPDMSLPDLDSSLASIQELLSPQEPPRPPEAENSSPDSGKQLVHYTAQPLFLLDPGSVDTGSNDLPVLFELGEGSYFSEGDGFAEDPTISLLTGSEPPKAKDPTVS
Chain of ETV5 (P41161 whole entry): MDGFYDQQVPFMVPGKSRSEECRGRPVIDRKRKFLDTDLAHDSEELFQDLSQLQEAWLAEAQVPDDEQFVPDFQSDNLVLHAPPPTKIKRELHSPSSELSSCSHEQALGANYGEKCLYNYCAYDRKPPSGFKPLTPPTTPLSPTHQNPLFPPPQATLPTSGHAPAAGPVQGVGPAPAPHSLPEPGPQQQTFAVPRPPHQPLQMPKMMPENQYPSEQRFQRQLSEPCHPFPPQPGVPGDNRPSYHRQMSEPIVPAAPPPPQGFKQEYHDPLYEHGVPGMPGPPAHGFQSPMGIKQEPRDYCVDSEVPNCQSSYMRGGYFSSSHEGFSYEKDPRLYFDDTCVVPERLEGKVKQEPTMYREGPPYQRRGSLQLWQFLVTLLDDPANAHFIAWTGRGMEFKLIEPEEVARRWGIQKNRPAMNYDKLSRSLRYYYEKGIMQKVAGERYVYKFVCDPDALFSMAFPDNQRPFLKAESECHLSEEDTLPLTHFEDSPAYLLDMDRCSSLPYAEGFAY
Chain of ELF1 (P32519 whole entry): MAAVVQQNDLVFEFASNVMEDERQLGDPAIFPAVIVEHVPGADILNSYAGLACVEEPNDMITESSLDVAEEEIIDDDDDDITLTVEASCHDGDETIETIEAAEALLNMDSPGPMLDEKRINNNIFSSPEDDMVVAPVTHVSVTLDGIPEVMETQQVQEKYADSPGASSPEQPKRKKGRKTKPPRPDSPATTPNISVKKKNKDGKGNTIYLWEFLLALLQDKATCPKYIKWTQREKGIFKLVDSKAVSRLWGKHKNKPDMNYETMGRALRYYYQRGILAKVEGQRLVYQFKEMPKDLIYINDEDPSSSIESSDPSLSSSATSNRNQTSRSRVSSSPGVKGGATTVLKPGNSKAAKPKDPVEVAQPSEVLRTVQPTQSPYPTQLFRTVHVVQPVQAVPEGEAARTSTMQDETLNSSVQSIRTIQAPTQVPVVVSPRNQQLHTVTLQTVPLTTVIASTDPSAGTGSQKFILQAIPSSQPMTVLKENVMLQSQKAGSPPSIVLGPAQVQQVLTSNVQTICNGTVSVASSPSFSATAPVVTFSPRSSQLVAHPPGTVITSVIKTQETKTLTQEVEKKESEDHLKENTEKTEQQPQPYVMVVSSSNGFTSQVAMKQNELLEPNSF
Chain of ETV1 (P50549 whole entry): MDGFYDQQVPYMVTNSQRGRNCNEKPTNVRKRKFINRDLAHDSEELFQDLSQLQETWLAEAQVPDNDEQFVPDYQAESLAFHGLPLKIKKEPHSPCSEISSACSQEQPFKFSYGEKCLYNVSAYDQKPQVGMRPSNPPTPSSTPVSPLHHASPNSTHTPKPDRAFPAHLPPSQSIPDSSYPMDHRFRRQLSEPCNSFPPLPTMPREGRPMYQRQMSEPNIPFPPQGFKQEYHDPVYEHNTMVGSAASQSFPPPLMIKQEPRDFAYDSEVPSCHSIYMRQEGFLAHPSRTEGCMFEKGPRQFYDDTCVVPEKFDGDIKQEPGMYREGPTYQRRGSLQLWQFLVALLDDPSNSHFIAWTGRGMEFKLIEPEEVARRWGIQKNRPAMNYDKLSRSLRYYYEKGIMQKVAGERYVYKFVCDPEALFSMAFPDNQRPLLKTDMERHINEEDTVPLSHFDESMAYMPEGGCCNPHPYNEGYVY

As to ATCGTC, the binding signal was 1.11 fold enrichment (6-mer frequency, TF over GST control) with FLI1; 1.17 fold enrichment (6-mer frequency, TF over GST control) with ELK1; 1.06 fold enrichment (6-mer frequency, TF over GST control) with GABPA; 1.03 fold enrichment (6-mer frequency, TF over GST control) with ERG; 1.05 fold enrichment (6-mer frequency, TF over GST control) with ELF1; 1.1 fold enrichment (6-mer frequency, TF over GST control) with EHF. Also, the binding signal was 1.04 fold enrichment (6-mer frequency, TF over GST control) in the test with SPI1; 1.15 fold enrichment (6-mer frequency, TF over GST control) with SPIB; 1.02 fold enrichment (6-mer frequency, TF over GST control) with FEV; 1.06 fold enrichment (6-mer frequency, TF over GST control) with ETV5; 1.06 fold enrichment (6-mer frequency, TF over GST control) in the test with HSF1; 1.06 fold enrichment (6-mer frequency, TF over GST control) with SPIC. The binding signal in the test with ELF4 was 1.07 fold enrichment (6-mer frequency, TF over GST control); with ETV2, 1.02 fold enrichment (6-mer frequency, TF over GST control); with CRX, 1.09 fold enrichment (6-mer frequency, TF over GST control); with ETV1, 1.14 fold enrichment (6-mer frequency, TF over GST control).

The values above are taken from article PMC7862700, “An all-to-all approach to the identification of sequence-specific readers for epigenetic DNA modifications on cytosine”.
